Growth inhibition data for 16 compounds are collected here from PubChem BioAssay (NCI).

Structures are written as SMILES. This is part of a sample that, as a whole, favours compounds with a hit. Of some 79,000 tested, about 15% had one in any assay. Values without a mark were called inactive. Active and inactive are the calls of the source. Cut-off read from the data, not from the text of the source: active = growth inhibition above about 70%; inactive = the rest.

This assay in a line: NCI Yeast Anticancer Drug Screen. Data for the sgs1 mgt1 strain (AID 161).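 Note: 0% = growth of cultures given vehicle only.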 Conditions: S. cerevisiae sgs1 mgt1 strain, at 50.0 µM (retest, dose inferred, filed as 5.0), hits give high values. In a few lines: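 This yeast growth screen uses a strain with defined DNA-repair lesions; compound-treated growth is compared with vehicle-treated growth.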
Regarding `CC12CCC(c3sc(N)c(C#N)c31)C2(C)C` (stereo unspecified), the growth inhibition was -4%. As for `O=C1/C(=C/c2cccc(F)c2)CCCc2ccccc21`, the growth inhibition was 67%. In the case of `CC(=O)N[C@H]1CC[C@H]2[C@@H]3CCC4=CC(=O)CC[C@]4(C)[C@H]3CC[C@]12C`, the growth inhibition is -10%. As to `C/C(=N/O)c1ccc2c(c1)C(=NO)c1cc(/C(C)=N/O)ccc1-2`, the growth inhibition was 99% (active). As to `Cc1cccc(N2C(c3ccccc3)c3ccc(C)cc3NS2=O)c1` (stereo unspecified), the growth inhibition is -2%. Regarding `[Pt].c1ccc(P(CCP(CCP(c2ccccc2)c2ccccc2)CCP(c2ccccc2)c2ccccc2)c2ccccc2)cc1`, the growth inhibition is 89% (active).

As to `Cc1cc(I)ccc1NC(=S)Nc1ccccc1F`, the growth inhibition is 41%.

For the compound `FC(F)(F)c1ccccc1NC(=S)SCc1ccc(Cl)cc1`, the growth inhibition was 94% (active). For `COC(=O)C1(C)CC2C(C)(CCC3(C)C4=CC=C5C(=CC(=O)C(O)=C5C)C4(C)CCC23C)CC1O` (stereo unspecified), the growth inhibition is 98% (active). Regarding `CC1CCC(=NNC(N)=O)CC1` (stereo unspecified), the growth inhibition was -4%. Turning to `CCOC(=O)C(NS(=O)(=O)c1ccccc1)(C(F)(F)F)P(=O)(OCC(C)C)OCC(C)C` (stereo unspecified), the growth inhibition is -3%. In the case of `O=[N+]([O-])c1ccc(/C=N/NC2=CS(=O)(=O)C=C2)cc1`, the growth inhibition is 1%. In the case of `CC(C)c1ccc2c(c1)CCC1C(C)(CNC(=O)S)CCCC21C.[Zn+2]` (stereo unspecified), the growth inhibition was 40%. For the compound `Cc1ccc(N=Nc2sc(N)nc2C)cc1C`, the growth inhibition is -45%. For `CC(C)(C)C1CCC2c3c([nH]c4ccccc34)C3C(=O)N(c4ccc(C(=O)O)cc4)C(=O)C3C2C1` (stereo unspecified), the growth inhibition was 99% (active).

As to `O=C(CBr)Nc1ccc(Cc2ccc(NC(=O)CBr)cc2)cc1`, the growth inhibition was -4%.
